PMC7862700, “An all-to-all approach to the identification of sequence-specific readers for epigenetic DNA modifications on cytosine”

Experiments:
Test in all cases: DAPPL (digital affinity profiling via proximity ligation, sequencing); 10 mM Tris-HCl pH 7.5, 50 mM NaCl, 1 mM DTT, 4% glycerol, room temperature, 30 min; GST-TFs on glutathione beads, 16-mer random dsDNA library, 0.1% formaldehyde crosslink after washing; high values mean tight binding
Conditions in all cases: protein: recombinant; tags: N-terminal GST; dsDNA, one strand shown
[1] = biological target: T1, ERF (Homo sapiens, UniProt P50548 1-548)
T1 sequence: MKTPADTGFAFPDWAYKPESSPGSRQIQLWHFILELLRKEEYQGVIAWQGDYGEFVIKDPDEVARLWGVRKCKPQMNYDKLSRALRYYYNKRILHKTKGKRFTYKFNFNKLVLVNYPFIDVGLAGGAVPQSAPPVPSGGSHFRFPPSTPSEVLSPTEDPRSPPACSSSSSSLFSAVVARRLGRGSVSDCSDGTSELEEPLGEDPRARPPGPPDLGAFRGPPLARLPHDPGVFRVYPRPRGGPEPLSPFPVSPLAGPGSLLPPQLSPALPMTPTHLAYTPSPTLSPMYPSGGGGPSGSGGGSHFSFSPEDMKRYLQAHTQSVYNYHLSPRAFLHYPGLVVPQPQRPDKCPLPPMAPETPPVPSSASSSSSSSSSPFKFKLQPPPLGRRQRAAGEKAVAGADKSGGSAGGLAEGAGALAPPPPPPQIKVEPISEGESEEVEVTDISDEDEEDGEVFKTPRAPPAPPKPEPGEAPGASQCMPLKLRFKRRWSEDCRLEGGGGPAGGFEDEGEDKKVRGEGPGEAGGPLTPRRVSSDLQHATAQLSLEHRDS
Method in brief: (§1)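 Binding signal is given per hexamer as its read frequency for a factor divided by its frequency in the tag-only sample. GST-fused human transcription factors were expressed in yeast, captured on glutathione beads, barcoded with DNA and pooled with that sample, then incubated with 200 nmole of a 16-mer random double-stranded DNA library in Tris/NaCl/DTT/glycerol buffer for 30 min at room temperature. The pools were then washed, crosslinked, proximity-ligated, amplified by PCR and sequenced on an Illumina NextSeq500.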

[2] = biological target: T2, ETV3L (Homo sapiens, UniProt Q6ZN32 1-361)
T2 sequence: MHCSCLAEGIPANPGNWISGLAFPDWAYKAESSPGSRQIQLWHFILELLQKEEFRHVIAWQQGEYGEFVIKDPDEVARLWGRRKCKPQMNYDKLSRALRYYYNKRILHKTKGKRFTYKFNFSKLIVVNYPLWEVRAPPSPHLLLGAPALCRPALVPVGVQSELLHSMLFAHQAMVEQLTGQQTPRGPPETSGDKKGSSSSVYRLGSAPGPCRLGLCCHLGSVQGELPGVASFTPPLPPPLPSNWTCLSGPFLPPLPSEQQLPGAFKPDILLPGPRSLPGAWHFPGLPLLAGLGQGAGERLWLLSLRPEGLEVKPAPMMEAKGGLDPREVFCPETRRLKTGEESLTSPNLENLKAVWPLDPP
Method in brief: as §1

[3] = biological target: T3, ETS2 (Homo sapiens, UniProt P15036 1-469)
T3 sequence: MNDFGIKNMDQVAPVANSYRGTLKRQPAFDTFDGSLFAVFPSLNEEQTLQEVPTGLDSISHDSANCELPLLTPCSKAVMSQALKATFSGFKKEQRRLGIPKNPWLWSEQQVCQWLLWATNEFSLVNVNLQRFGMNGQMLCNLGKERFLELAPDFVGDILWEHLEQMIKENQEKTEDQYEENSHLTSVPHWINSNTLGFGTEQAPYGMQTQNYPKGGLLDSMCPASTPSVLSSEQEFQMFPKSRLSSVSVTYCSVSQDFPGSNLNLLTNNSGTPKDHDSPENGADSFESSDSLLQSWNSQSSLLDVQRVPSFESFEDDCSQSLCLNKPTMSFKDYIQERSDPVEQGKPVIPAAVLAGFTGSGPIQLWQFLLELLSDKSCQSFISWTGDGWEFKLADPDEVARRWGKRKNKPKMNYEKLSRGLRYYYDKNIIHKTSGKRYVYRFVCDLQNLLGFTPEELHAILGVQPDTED
Method in brief: as §1

[4] = biological target: T4, SPDEF (Homo sapiens, UniProt O95238 1-335)
T4 sequence: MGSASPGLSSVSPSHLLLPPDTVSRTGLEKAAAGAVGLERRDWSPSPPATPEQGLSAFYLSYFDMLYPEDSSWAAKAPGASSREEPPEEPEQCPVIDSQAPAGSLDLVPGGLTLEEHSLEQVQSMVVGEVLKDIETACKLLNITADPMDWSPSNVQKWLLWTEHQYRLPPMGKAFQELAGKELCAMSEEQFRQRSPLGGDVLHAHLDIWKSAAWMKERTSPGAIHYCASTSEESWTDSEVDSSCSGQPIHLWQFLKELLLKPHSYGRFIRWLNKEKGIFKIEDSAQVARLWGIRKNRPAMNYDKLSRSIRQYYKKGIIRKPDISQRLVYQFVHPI
Method in brief: as §1

[5] = biological target: T5, ETV7 (Homo sapiens, UniProt Q9Y603 1-341)
T5 sequence: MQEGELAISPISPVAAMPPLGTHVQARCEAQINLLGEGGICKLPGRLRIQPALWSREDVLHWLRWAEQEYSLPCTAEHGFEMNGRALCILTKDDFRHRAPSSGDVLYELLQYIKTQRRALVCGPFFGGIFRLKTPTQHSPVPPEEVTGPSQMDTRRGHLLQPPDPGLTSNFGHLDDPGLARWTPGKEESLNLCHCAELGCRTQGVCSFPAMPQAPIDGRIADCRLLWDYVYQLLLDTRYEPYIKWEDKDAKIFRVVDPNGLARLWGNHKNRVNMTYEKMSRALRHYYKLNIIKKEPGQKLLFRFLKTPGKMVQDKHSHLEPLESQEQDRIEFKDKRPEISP
Method in brief: as §1

[6] = biological target: T6, ELF5 (Homo sapiens, UniProt Q9UKW6-2 1-255)
T6 sequence: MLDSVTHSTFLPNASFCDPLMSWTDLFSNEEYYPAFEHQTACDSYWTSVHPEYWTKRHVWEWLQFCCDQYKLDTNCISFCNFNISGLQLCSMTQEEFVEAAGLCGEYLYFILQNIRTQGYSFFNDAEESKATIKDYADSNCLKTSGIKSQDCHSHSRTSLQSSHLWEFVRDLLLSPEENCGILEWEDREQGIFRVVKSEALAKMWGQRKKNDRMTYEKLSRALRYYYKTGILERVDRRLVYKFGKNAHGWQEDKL
Method in brief: as §1

[7] = biological target: T7, ETV3 (Homo sapiens, UniProt P41162-2 1-143)
T7 sequence: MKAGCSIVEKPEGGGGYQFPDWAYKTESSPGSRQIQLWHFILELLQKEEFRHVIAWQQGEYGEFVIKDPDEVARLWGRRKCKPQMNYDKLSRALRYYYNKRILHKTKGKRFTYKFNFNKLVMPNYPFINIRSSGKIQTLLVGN
Method in brief: as §1

[8] = biological target: ETV6 (Homo sapiens, UniProt P41212 1-452)
Method in brief: as §1

ETV6, sequence (P41212 whole entry): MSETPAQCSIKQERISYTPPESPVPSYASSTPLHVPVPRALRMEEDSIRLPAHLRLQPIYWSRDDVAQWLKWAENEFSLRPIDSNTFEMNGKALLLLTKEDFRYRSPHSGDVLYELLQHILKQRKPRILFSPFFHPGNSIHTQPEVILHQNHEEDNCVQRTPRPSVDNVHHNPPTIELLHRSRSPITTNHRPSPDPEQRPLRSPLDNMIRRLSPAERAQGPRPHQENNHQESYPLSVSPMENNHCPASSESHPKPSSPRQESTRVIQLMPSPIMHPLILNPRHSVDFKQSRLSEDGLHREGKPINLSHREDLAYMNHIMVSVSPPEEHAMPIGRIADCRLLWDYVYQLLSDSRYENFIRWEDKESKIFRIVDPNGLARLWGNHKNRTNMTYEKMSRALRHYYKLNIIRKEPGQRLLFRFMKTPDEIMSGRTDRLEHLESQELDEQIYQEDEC

Sequence	binding signal [1]	binding signal [2]	binding signal [3]	binding signal [4]	binding signal [5]	binding signal [6]	binding signal [7]	binding signal [8]
CGCTCC	1.31 fold enrichment (6-mer frequency, TF over GST control)	1.4 fold enrichment (6-mer frequency, TF over GST control)	1.39 fold enrichment (6-mer frequency, TF over GST control)	1.22 fold enrichment (6-mer frequency, TF over GST control)	1.18 fold enrichment (6-mer frequency, TF over GST control)	1.23 fold enrichment (6-mer frequency, TF over GST control)	1.19 fold enrichment (6-mer frequency, TF over GST control)	1.11 fold enrichment (6-mer frequency, TF over GST control)
CTTTAC	1.3 fold enrichment (6-mer frequency, TF over GST control)	1.46 fold enrichment (6-mer frequency, TF over GST control)	1.36 fold enrichment (6-mer frequency, TF over GST control)	1.35 fold enrichment (6-mer frequency, TF over GST control)	1.38 fold enrichment (6-mer frequency, TF over GST control)	1.35 fold enrichment (6-mer frequency, TF over GST control)	1.39 fold enrichment (6-mer frequency, TF over GST control)	1.41 fold enrichment (6-mer frequency, TF over GST control)
GTTCAT	1.11 fold enrichment (6-mer frequency, TF over GST control)	1.16 fold enrichment (6-mer frequency, TF over GST control)	1.16 fold enrichment (6-mer frequency, TF over GST control)	1.18 fold enrichment (6-mer frequency, TF over GST control)	1.05 fold enrichment (6-mer frequency, TF over GST control)	1.1 fold enrichment (6-mer frequency, TF over GST control)	1.1 fold enrichment (6-mer frequency, TF over GST control)	1.17 fold enrichment (6-mer frequency, TF over GST control)
CTGATG	1.48 fold enrichment (6-mer frequency, TF over GST control)	1.53 fold enrichment (6-mer frequency, TF over GST control)	1.68 fold enrichment (6-mer frequency, TF over GST control)	1.5 fold enrichment (6-mer frequency, TF over GST control)	1.64 fold enrichment (6-mer frequency, TF over GST control)	1.64 fold enrichment (6-mer frequency, TF over GST control)	1.74 fold enrichment (6-mer frequency, TF over GST control)	1.72 fold enrichment (6-mer frequency, TF over GST control)
ATTACT	1.37 fold enrichment (6-mer frequency, TF over GST control)	1.23 fold enrichment (6-mer frequency, TF over GST control)	1.31 fold enrichment (6-mer frequency, TF over GST control)	1.26 fold enrichment (6-mer frequency, TF over GST control)	1.25 fold enrichment (6-mer frequency, TF over GST control)	1.25 fold enrichment (6-mer frequency, TF over GST control)	1.29 fold enrichment (6-mer frequency, TF over GST control)	1.37 fold enrichment (6-mer frequency, TF over GST control)
CCCTCC	1.58 fold enrichment (6-mer frequency, TF over GST control)	1.31 fold enrichment (6-mer frequency, TF over GST control)	1.51 fold enrichment (6-mer frequency, TF over GST control)	1.36 fold enrichment (6-mer frequency, TF over GST control)	1.37 fold enrichment (6-mer frequency, TF over GST control)	1.34 fold enrichment (6-mer frequency, TF over GST control)	1.39 fold enrichment (6-mer frequency, TF over GST control)	1.4 fold enrichment (6-mer frequency, TF over GST control)
AACCAC	1.18 fold enrichment (6-mer frequency, TF over GST control)	1.16 fold enrichment (6-mer frequency, TF over GST control)	1.14 fold enrichment (6-mer frequency, TF over GST control)	1.08 fold enrichment (6-mer frequency, TF over GST control)	1.03 fold enrichment (6-mer frequency, TF over GST control)	1.13 fold enrichment (6-mer frequency, TF over GST control)	1.17 fold enrichment (6-mer frequency, TF over GST control)	1.19 fold enrichment (6-mer frequency, TF over GST control)
GTCTTA	1.12 fold enrichment (6-mer frequency, TF over GST control)	1.21 fold enrichment (6-mer frequency, TF over GST control)	1.16 fold enrichment (6-mer frequency, TF over GST control)	1.17 fold enrichment (6-mer frequency, TF over GST control)	1.21 fold enrichment (6-mer frequency, TF over GST control)	1.18 fold enrichment (6-mer frequency, TF over GST control)	1.23 fold enrichment (6-mer frequency, TF over GST control)	1.11 fold enrichment (6-mer frequency, TF over GST control)
CCTCGT	1.23 fold enrichment (6-mer frequency, TF over GST control)	1.2 fold enrichment (6-mer frequency, TF over GST control)	1.25 fold enrichment (6-mer frequency, TF over GST control)	1.19 fold enrichment (6-mer frequency, TF over GST control)	1.17 fold enrichment (6-mer frequency, TF over GST control)	1.4 fold enrichment (6-mer frequency, TF over GST control)	1.27 fold enrichment (6-mer frequency, TF over GST control)	1.23 fold enrichment (6-mer frequency, TF over GST control)
TGTACC	1.17 fold enrichment (6-mer frequency, TF over GST control)	1.34 fold enrichment (6-mer frequency, TF over GST control)	1.38 fold enrichment (6-mer frequency, TF over GST control)	1.47 fold enrichment (6-mer frequency, TF over GST control)	1.26 fold enrichment (6-mer frequency, TF over GST control)	1.27 fold enrichment (6-mer frequency, TF over GST control)	1.35 fold enrichment (6-mer frequency, TF over GST control)	1.28 fold enrichment (6-mer frequency, TF over GST control)
TATGCG	1.23 fold enrichment (6-mer frequency, TF over GST control)	1.39 fold enrichment (6-mer frequency, TF over GST control)	1.43 fold enrichment (6-mer frequency, TF over GST control)	1.36 fold enrichment (6-mer frequency, TF over GST control)	1.51 fold enrichment (6-mer frequency, TF over GST control)	1.32 fold enrichment (6-mer frequency, TF over GST control)	1.58 fold enrichment (6-mer frequency, TF over GST control)	1.22 fold enrichment (6-mer frequency, TF over GST control)
CACTCA	1.2 fold enrichment (6-mer frequency, TF over GST control)	1.11 fold enrichment (6-mer frequency, TF over GST control)	1.16 fold enrichment (6-mer frequency, TF over GST control)	1.14 fold enrichment (6-mer frequency, TF over GST control)	1.21 fold enrichment (6-mer frequency, TF over GST control)	1.12 fold enrichment (6-mer frequency, TF over GST control)	1.09 fold enrichment (6-mer frequency, TF over GST control)	1.14 fold enrichment (6-mer frequency, TF over GST control)
TCATCA	1.23 fold enrichment (6-mer frequency, TF over GST control)	1.18 fold enrichment (6-mer frequency, TF over GST control)	1.15 fold enrichment (6-mer frequency, TF over GST control)	1.12 fold enrichment (6-mer frequency, TF over GST control)	1.15 fold enrichment (6-mer frequency, TF over GST control)	1.16 fold enrichment (6-mer frequency, TF over GST control)	1.22 fold enrichment (6-mer frequency, TF over GST control)	1.08 fold enrichment (6-mer frequency, TF over GST control)
TACGCC	1.36 fold enrichment (6-mer frequency, TF over GST control)	1.36 fold enrichment (6-mer frequency, TF over GST control)	1.29 fold enrichment (6-mer frequency, TF over GST control)	1.26 fold enrichment (6-mer frequency, TF over GST control)	1.19 fold enrichment (6-mer frequency, TF over GST control)	1.2 fold enrichment (6-mer frequency, TF over GST control)	1.27 fold enrichment (6-mer frequency, TF over GST control)	1.28 fold enrichment (6-mer frequency, TF over GST control)
CACTCT	1.37 fold enrichment (6-mer frequency, TF over GST control)	1.29 fold enrichment (6-mer frequency, TF over GST control)	1.27 fold enrichment (6-mer frequency, TF over GST control)	1.14 fold enrichment (6-mer frequency, TF over GST control)	1.19 fold enrichment (6-mer frequency, TF over GST control)	1.18 fold enrichment (6-mer frequency, TF over GST control)	1.43 fold enrichment (6-mer frequency, TF over GST control)	1.23 fold enrichment (6-mer frequency, TF over GST control)
